Compound activity (PubChem)
Mcl1-Noxa inh – disrupts binding of human Mcl-1 to Noxa peptide | Q07820 | TR-FRET Mcl-1/Noxa peptide binding, 2 h | inhibition, % at 21.7 µM | 220,000 tested, 1.5% active | AID 1022;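 active means compounds that cut the protein-peptide binding signal by more than 50% relative to plate controls in a single-dose test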;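 further: His-tagged Mcl-1 with rhodamine Noxa BH3 peptide and terbium anti-His antibody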
Target sequence (Q07820 whole entry, looked up): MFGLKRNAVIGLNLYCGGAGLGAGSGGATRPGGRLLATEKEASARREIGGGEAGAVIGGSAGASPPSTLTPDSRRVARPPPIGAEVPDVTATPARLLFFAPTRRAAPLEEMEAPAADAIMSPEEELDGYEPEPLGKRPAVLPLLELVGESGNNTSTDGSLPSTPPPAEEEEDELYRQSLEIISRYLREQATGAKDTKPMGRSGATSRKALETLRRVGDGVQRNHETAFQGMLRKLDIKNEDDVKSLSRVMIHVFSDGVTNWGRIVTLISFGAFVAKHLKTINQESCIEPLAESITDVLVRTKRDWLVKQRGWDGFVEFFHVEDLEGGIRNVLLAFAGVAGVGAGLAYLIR
14-3-3 Bad inh – disrupts binding of bovine 14-3-3 zeta to phospho-Bad peptide; P63103; TR-FRET 14-3-3zeta/Dy647-pBad peptide displacement, 1 h; inhibition, % at 21.7 µM; 220,000 tested, 0.71% active;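 active means inhibition above about 70%, limit read from the data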
Target sequence (P63103 whole entry, looked up): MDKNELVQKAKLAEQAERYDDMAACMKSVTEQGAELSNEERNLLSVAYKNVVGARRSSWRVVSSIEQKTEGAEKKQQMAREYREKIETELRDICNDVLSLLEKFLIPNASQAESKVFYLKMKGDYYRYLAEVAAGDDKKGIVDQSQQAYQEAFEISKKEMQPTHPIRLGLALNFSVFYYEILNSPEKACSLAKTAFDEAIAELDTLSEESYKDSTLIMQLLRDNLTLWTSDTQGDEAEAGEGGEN
Bim-Mcl-1 – disrupts Bim peptide binding to human Mcl-1; Q07820; Bead-based flow cytometry, Bim peptide-Mcl-1 binding; inhibition, % at 10 µM; 190,000 tested, 0.1% active; in the data active means inhibition above about 40%
m-calpain inh – inhibitors of pig calpain II | purified calpain II, fluorogenic peptide substrate, 30 min | inhibition, % at 16 µM | 220,000 tested, 0.37% active;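 active means inhibition above about 50%, limit read from the data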
p47phox inh – blocks human p47phox regulatory protein of NADPH oxidases | p47phox/p22phox peptide binding, fluorescence polarization, 2 h | inhibition, % at 24.7 µM | 220,000 tested, 0.53% active;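 active means inhibition above about 30%, limit read from the data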
Mcl1-Bid inh – disrupts binding of human Mcl-1 to Bid peptide; Q07820; TR-FRET Mcl-1/Bid-Dy647 peptide binding, 1536-well; inhibition, % at 21.7 µM; 220,000 tested, 0.97% active; AID 1021;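 active means compounds that cut the binding signal by more than half at the single screening dose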;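 further: His-tagged Mcl-1 with europium anti-His antibody binding Bid BH3 peptide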
Hits are given with their value; n = inactive; x = no result given; + = active, no number. Shown are actives, neighbours in structure and some others; about 3.4% of the full set was active somewhere.

SMILES	Mcl1-Noxa inh	14-3-3 Bad inh	Bim-Mcl-1	m-calpain inh	p47phox inh	Mcl1-Bid inh
O=C(N1CCOCC1)C12CC3CC(C1)CC(c1ccccc1)(C3)C2	n	n	n	n	n	n
COc1ccc(C(=O)Nc2ccccc2C(=O)NC(Cc2ccc(O)cc2)C(=O)NNC(=O)c2ccc(C)cc2)cc1 (stereo unspecified)	n	79.3	n	n	n	56.6
CCN1C(=O)C(CC(=O)Nc2ccc(F)cc2)N(CCCN2CCN(c3ccc(F)cc3)CC2)C1=S (stereo unspecified)	n	n	n	n	n	n
O=C1CCC(C(=O)NCCN2C(=O)S/C(=C\c3cccnc3)C2=O)=NN1	n	n	n	n	n	n
Cc1ccc(/C=N/Nc2cc(C)nc(NCc3ccccc3)n2)cc1	n	n	x	n	n	n
Cn1cnnc1SCC(=O)Nc1sc2c(c1C(N)=O)CCC2	99.8	n	n	n	n	n
Cc1cccc(N(Cc2cc3ccccc3[nH]c2=O)S(C)(=O)=O)c1	n	n	n	n	n	n
COc1cnn(-c2ccc(Br)cc2)c(=O)c1SCc1ccccc1	76	n	n	n	n	n
CC(C)(C)C1CCc2sc(C(=O)NNC(=O)CCl)cc2C1 (stereo unspecified)	n	n	n	66	n	n
CCOC(=O)c1cnc(-n2nc(C)cc2C)nc1Nc1ccc(N(C)C)cc1	72	n	n	n	n	n
COc1ccc2c(c1)nc(SCC(=O)c1ccc(Br)s1)n2C	n	84	n	n	n	n
CCCCNC(=S)Nc1ccccc1Cc1ccccc1	n	n	n	n	n	n
COCCn1c(C)cc(C(=O)CSc2nc3ccccc3c(=O)[nH]2)c1C	60.6	n	n	n	n	n
O=[N+]([O-])c1ccc(NCc2ccc(Cl)cc2)nc1	n	n	x	80	n	n
Cc1cc(CNC(=O)C(C)n2nc(C)c([N+](=O)[O-])c2C)c2ccccc2n1 (stereo unspecified)	n	n	n	n	n	n
CC1CCc2[nH]c3ccc(C(=O)NCCCOC(C)C)cc3c2C1 (stereo unspecified)	n	n	n	n	n	n
O=C1OC(c2ccccc2)=C/C1=C/N1CCCCC1	n	n	n	n	n	86
Cc1cc(N/N=C/c2ccc(O)cc2)nc(NS(=O)(=O)c2ccccc2)n1	53.5	n	n	n	n	n
Cc1ccc(-c2nnn(CC(=O)N(c3cnc4ccccc4c3)C(C(=O)NC3CCCC3)c3ccncc3)n2)o1 (stereo unspecified)	n	n	n	n	n	n
COc1cc(-c2nc3ccccn3c2/N=C/c2ccccc2)ccc1O	n	n	n	n	n	n
CC(C)C1Nc2ccc(C(=O)O)cc2C2C=CCC21 (stereo unspecified)	n	n	n	n	n	n
CCc1ccc(NC(=O)Cn2cnc3c(=O)n(C)c(=O)n(C)c32)cc1	n	n	n	n	n	n
OC(CNCc1ccccc1)Cn1ccc2ccccc21 (stereo unspecified)	n	n	n	n	n	n
Cc1cc(-c2cc(-c3ccc(Cl)cc3)nc(N)c2C#N)co1	67	n	n	n	n	n
CC(=O)N1c2ccccc2C2(O)N=C(C)SC12 (stereo unspecified)	55	n	n	n	n	n
SMILES	Mcl1-Noxa inh	14-3-3 Bad inh	Bim-Mcl-1	m-calpain inh	p47phox inh	Mcl1-Bid inh
COc1ccc(CN(CC2CCC(C(=O)O)CC2)C(=S)Nc2cccc(C)c2)cc1 (stereo unspecified)	n	n	n	n	n	n
O=C1c2ccccc2C(=O)N1/N=C/c1ccc(O)c(O)c1	72	n	n	n	n	n
CC(C)(O)c1cn(-c2nonc2N)nn1	n	n	n	n	n	n
O=C(COc1ccc(Cl)cc1Cl)Nc1c(-c2cccs2)nc2ccccn12	52	n	n	n	n	n
Cc1ccc(/C=c2\sc3nc(-c4ccco4)nn3c2=O)o1	77	n	n	n	n	n
C/C(=N/NC(=O)CN1CCN(Cc2ccccc2Cl)CC1)c1ccco1	n	n	x	n	n	n
O=C(Cc1cccs1)N/N=C/C(Br)=C/c1ccccc1	n	n	n	n	n	n
CCOc1cc(/C=C(\C#N)C(=O)Nc2ccccc2[N+](=O)[O-])ccc1OCc1cccc2ccccc12	n	n	n	n	n	n
COc1ccc(C2CC(=O)c3sc(NC(C)=O)nc3C2)cc1 (stereo unspecified)	n	n	n	n	n	n
NC(=O)c1cccn1-c1ncc(C(F)(F)F)cc1Cl	n	n	n	n	n	83.3
COc1cccc(Nc2nnc(SCC(=O)Nc3sccc3C(N)=O)s2)c1	60	n	n	n	n	n
Cc1onc(-c2ccccc2)c1C(=O)Oc1ccccc1	n	n	x	n	n	n
CCOC(=O)c1cn(CC)c2ccc(S(=O)(=O)N3CCC(C)CC3)cc2c1=O	n	n	n	n	n	n
O=C(NCC1CCCO1)c1ccc(Oc2ccc([N+](=O)[O-])cc2Cl)cc1 (stereo unspecified)	n	n	n	n	n	n
CC(NS(C)(=O)=O)C(c1cccs1)N1CCN(Cc2ccccc2)CC1 (stereo unspecified)	n	n	n	n	169	n
CCOC(=O)N1CCN(C(=O)c2ccccc2-c2ccccc2)CC1	n	n	n	n	n	n
N/C(=N\NC(=O)c1ccccc1)c1cc2ccccc2oc1=O	n	n	n	59	n	n
NC(=O)C(=CNc1nc(-c2ccc(Cl)c(Cl)c2)cs1)C(N)=O	73.3	n	x	n	n	n
O=C(NCCCN1CCOCC1)c1cccnc1	n	n	n	n	n	n
COc1ccc(NS(=O)(=O)c2cccc(-c3n[nH]c(=S)n3Cc3ccccc3)c2)cc1	n	n	n	n	n	n
Cc1cc(N2CC(C)OC(C)C2)nc2ccccc12 (stereo unspecified)	n	n	n	n	n	n
CCN(CC)CCNC(=O)c1cc(-c2ccco2)nc2ccccc12	n	n	n	n	n	n
CNc1nnc(-c2cc3cc(Cl)ccc3oc2=O)s1	63.7	n	n	n	n	n
CCOC(=O)Cc1csc(NC(=O)Cc2ccc(Cl)cc2)n1	n	n	x	n	n	55
CCOCC(=O)Nc1cc(C)on1	n	n	n	n	n	n
COc1ccc(/C=N/NC(=O)c2ccccc2O)cc1Cn1cc([N+](=O)[O-])cn1	n	n	x	n	n	n
CCCCCCCCCC[n+]1cccc2c3ccccc3ccc21	n	n	n	n	50	n
COc1ccc(C2C(C#N)=C(N)OC3=C2C(=O)CCC3)cc1OC (stereo unspecified)	n	n	n	n	n	70.0
